Where “and” joins values, the source holds several entries; their conditions need not be identical. Equal values may be shown once. Results filed as inconclusive are left out. A structure can be active in one record and inactive in another. Calls of active or inactive are those of the source. Unless noted, calls follow the shape of the dose curve; as a rule, active = well fitted curve in the direction sought with a large enough effect in the repeat runs; inconclusive = weak or mixed curves; inactive = no such curve, though single readings can be large; an effect the other way counts as inactive or inconclusive.

Assay [1] can be described thus: qHTS assay to identify small molecule agonists of H2AX (AID 1224845; active = well fitted activation curve with a large enough effect in the signal ratio in the repeat runs, not every such curve was filed as active; the % refers to the signal ratio; also: potency is read from the fitted curve at half-maximal effect). The method, boiled down:
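Wild-type CHO-K1 cells, plated overnight, exposed 3hr at 37C to 15 concentrations (0.76% DMSO final). Lysed, then HTRF anti-pH2AX (S139) cryptate and anti-H2AX-d2 antibodies, 24 hr room temperature; 665/620 nm emission read.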

A short description of assay [2]: qHTS assay to identify small molecule agonists of H2AX - cell viability counter screen (AID 1224847; calls by dose curve; also: nearly all actives have a fitted effect of over 30% in size; also: potency is read from the fitted curve at half-maximal effect). The method, boiled down: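 Cells plated first: CHO-K1, 1000 per well in 10% FBS medium, incubated overnight at 37C. Then 15-point compound titration added (final DMSO 0.76%) for 3 hr. Finally CellTiter-Glo added and luminescence read.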
On the technique in general: qHTS replaces the single test concentration by a dilution series.

Assay [3] can be described thus: qHTS RealTime-Glo MT Cell Viability Assay in HepG2 cells - 24 hour (AID 1224867). Also: nearly all actives have a fitted effect of over 50% in size. Also: potency is read from the fitted curve at half-maximal effect. The method, boiled down:
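HepG2 cells were seeded at 600 cells/well together with NanoLuc luciferase and a cell-permeant prosubstrate, preincubated 5 h at 37 C/5% CO2, then pin-dosed with compounds in DMSO. Nonlytic luminescence from viable cells was read at each time point.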

Assay [4] in a line: qHTS RealTime-Glo MT Cell Viability Assay in HEK293 cells - 32 hour (AID 1224868). Also: nearly all actives have a fitted effect of over 50% in size. Also: potency is read from the fitted curve at half-maximal effect. Put shortly:
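HEK293 cells were seeded at 600 cells/well together with NanoLuc luciferase and cell-permeant prosubstrate, preincubated 5 h at 37 C/5% CO2, then given compound in DMSO by pintool. Luminescence from viable-cell prosubstrate reduction was read repeatedly over 40 h.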

Assay [5] can be described thus: A CellTox Green Cytotoxicity Assay to monitor cytotoxicity in HEK293 cells - 0 hour (AID 1224869). Also: nearly all actives have a fitted effect of over 50% in size. Put shortly:
(§1)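 Fluorescence intensity, read at 0, 8, 16, 24, 32 and 40 h of compound treatment, reflected dye binding to DNA of dead HEK293 cells; compounds (23 nL, DMSO) were added 5 h after plating cells with reagent.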

Assay [6] in a line: qHTS RealTime-Glo MT Cell Viability Assay in HepG2 cells - 40 hour (AID 1224870). Also: nearly all actives have a fitted effect of over 50% in size. Also: potency is read from the fitted curve at half-maximal effect. The method, boiled down:
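HepG2 cells (600/well) mixed with RealTime-Glo MT reagent, settled 5 h at 37 C/5% CO2 before compound addition. Nonlytic NanoLuc luminescence from viable-cell prosubstrate reduction read repeatedly during 40 h treatment at 37 C.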

A short description of assay [7]: qHTS assay to identify small molecule agonists of the estrogen related receptor (ERR) signaling pathway from Tox21 library (AID 1224849; calls by dose curve; also: nearly all actives have a fitted effect of over 15% in size). The following applies: ERR reporter cell line, ONE-Glo luciferase, 18 h. The method, boiled down: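 Screening used an NTP-provided ERR luciferase cell line. Compounds in DMSO were added 6 h after seeding and left 18 h at 37 C before a 30 min ONE-Glo step and luminescence reading.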

The nature of assay [8]: A CellTox Green Cytotoxicity Assay to monitor cytotoxicity in HEK293 cells - 40 hour (AID 1224871). Also: nearly all actives have a fitted effect of over 45% in size. Also: potency is read from the fitted curve at half-maximal effect. Put shortly:
as §1

Assay [9] in a line: qHTS assay to identify small molecule antagonists of the estrogen related receptor (ERR) signaling pathway from Tox21 library (AID 1224848). Also: nearly all actives have a fitted effect of over 50% in size. Also: potency is read from the fitted curve at half-maximal effect. The method, boiled down:
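ERR reporter cell line (from NTP) seeded 2,000 cells/well, rested 6 h at 37 C/5% CO2, then pin-dosed with compounds in DMSO. After 18 h at 37 C, ONE-Glo added; luminescence read after 30 min at room temperature.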

Assay [10] can be described thus: qHTS assay to identify small molecule agonists of the hypoxia (HIF-1) signaling pathway (AID 1224846; active = well fitted activation curve with a large enough effect in the signal ratio in the repeat runs, not every such curve was filed as active; the % refers to the signal ratio). Put shortly:
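A low-serum medium (0.5% dialyzed FBS) holding 2,000 HRE-bla ME-180 cells per well is preincubated for 5 hrs, dosed with compounds by pintool, and kept a further 17 hrs at 37C, 5% CO2 before CCF4-AM FRET detection of beta-lactamase.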

The mark [11] stands for this setting: at 92.4 µM (top of the series) unless noted.
% is scaled to controls: 0 for no effect and ±100 for the full control effect.

Turning to `C=CC(=O)OCCN(CC)CC`, the Potency entry in assay [1], in assay [2], in assay [3], in [4], in assay [5] and in [6] was “inactive” in each case.

For the compound `CCCC(CC)CCCCCCCN` (stereo not given), the Potency entry in [1], in assay [3], in assay [5] and in [6] was “inactive” throughout. The Potency in assay [2] is 103 µM (active); in assay [8], 50.2 µM (active). Moreover, the activity change, positive = activation in [7] (setting [11]) is -20.1% (inactive).

For the compound `COc1cc(C(=O)NS(=O)(=O)c2ccccc2C)ccc1Cc1cn(C)c2ccc(NC(=O)OC3CCCC3)cc12`, the Potency entry in [1], in assay [2], in assay [9], in assay [3], in assay [5] and in [6] was “inactive” in each case. In addition, the Potency result in assay [8] is “inactive”. Besides, the activity change, positive = activation in assay [7] (setting [11]) was -10.9% [at 42.5 µM] (inactive).

Turning to `NC(=O)c1nc(-c2cccc(-c3cc(F)ccc3OCC(F)(F)C(F)(F)F)c2)n[nH]1`, the Potency result in assay [1], in assay [3], in [5] and in assay [6] was “inactive” each time. For the same compound, the results for the Potency in assay [2] and in [9] were 101 µM (active) and 17.2 µM (active), respectively. In assay [7] (setting [11]), the activity change, positive = activation was -59.7% (inactive).

On to `CCCCCCCCCCCCOC(=O)c1cc(O)c(O)c(O)c1`, for which the Potency is 11.3 µM (active) in assay [1]; 100 µM (active) in assay [2]; 54.7 µM (active) and 49 µM (active) in [3]; 3.87 µM (active) and 3.47 µM (active) in assay [4]; 54.9 µM (active) in [6]. The Potency entry in assay [5] is “inactive”.

`CCCCCCOc1ccc(O)cc1`: the Potency is 11.3 µM (active) in assay [1] and 19.5 µM (active) in [8]. For the same compound, the Potency entry in assay [9], in assay [5] and in assay [6] was “inactive” in each case. In [7] (setting [11]), the activity change, positive = activation is 0.107% (inactive).

Turning to `CNC(=S)NN`, the Potency is 89.8 µM (active) in [1] and 13.7 µM (active) in assay [9]. Further, the Potency result in assay [2], in assay [3], in assay [5] and in assay [6] was “inactive” each time. Further, the activity change, positive = activation in [7] (setting [11]) is -71.8% (inactive).

As to `CCCCCCCOC(=O)c1ccc(O)cc1`, the Potency entry in assay [1], in assay [3], in [5] and in [6] was “inactive” in each case. Moreover, the Potency in [2] was 101 µM (active); in assay [4] it was 24.6 µM (active) and 21.9 µM (active); in [8] it was “inactive and 24.5 µM (active)”.

On to `C=C[C@](C)(O)CC[C@@H]1[C@@]2(C)CCCC(C)(C)[C@@H]2CC[C@@]1(C)O`, for which the Potency result in assay [1] and in assay [5] was “inactive” each time. Also, the Potency in assay [9] is 27.3 µM (active); in assay [3], 49 µM (active); in assay [4], 21.9 µM (active); in assay [6] it was 54.9 µM (active); in [8] it was 43.6 µM (active). Besides, in assay [7] (setting [11]), the activity change, positive = activation is -46.9% (inactive).

As to `CCCCCCCCCCCCCC[n+]1ccccc1`, the Potency result in [1] and in assay [5] was “inactive” in each case. The Potency was 56.6 µM (active) in assay [2]; 1.37 µM (active) in [9]; 19.5 µM (active) in assay [3]; 4.9 µM (active) in [4]; 9.77 µM (active) in assay [6]; 38.9 µM (active) in assay [8]. Moreover, the activity change, positive = activation in assay [7] (setting [11]) was -77.5% (inactive).

Take `COC(=O)C1=C(C)NC(C)=C(C(=O)OCCCN2CCC(c3ccccc3)(c3ccccc3)CC2)C1c1cccc([N+](=O)[O-])c1` (stereo not given): the Potency result in [1], in assay [5] and in assay [8] was “inactive” each time. The Potency was 10.6 µM (active) in [9] and 10.7 µM (active) in [4]. Moreover, the activity change, positive = activation in assay [7] (setting [11]) is -67.7% [at 42.5 µM] (inactive).

For `Nc1ncnc2c1ncn2[C@@H]1O[C@H](COP(=O)(O)O)[C@@H](O)[C@H]1O`, the Potency entry in assay [1], in assay [2], in [4], in [5], in assay [6] and in assay [8] was “inactive” throughout.

Consider `C1CC(COCC2CO2)CCC1COCC1CO1` (stereo not given), for which the Potency result in [1], in assay [2], in assay [3], in [4], in assay [5] and in assay [6] was “inactive” throughout. In addition, the Potency result in assay [8] is “inactive”. Also, the activity change, positive = activation in assay [7] (setting [11]) was -24.4% (inactive).

`C=C(c1ccc(C(=O)O)cc1)c1cc2c(cc1C)C(C)(C)CCC2(C)C`: the Potency is 89.8 µM (active) in assay [1]; 101 µM (active) and inactive in assay [2]; 21.7 µM (active) and 23.7 µM (active) in assay [9]; 30.9 µM (active) and inactive in [8]. Also, the activity change, positive = activation was -34.6% (inactive) in assay [7] (at 42.5 µM (top of the series)) and -63.5% (inactive) in [7] (at 92.4 µM (top of the series)). Moreover, the Potency entry in assay [3], in [4], in [5] and in [6] was “inactive” in each case.

In the case of `CCN(CC)CCNc1ccc(CO)c2sc3ccccc3c(=O)c12`, the Potency result in assay [1], in assay [2] and in [5] was “inactive” each time. The Potency in assay [9] is 13.3 µM (active); in assay [3], 23.9 µM (active); in assay [4], 16.9 µM (active); in assay [6], 21.3 µM (active). Moreover, the activity change, positive = activation in assay [7] (setting [11]) was -56.6% [at 42.5 µM] (inactive).

As to `CC(CN(C)C)CN1c2ccccc2CCc2ccccc21` (stereo not given), the Potency result in assay [1], in assay [2], in assay [3], in [5], in [6] and in [8] was “inactive” each time.

With `CC1=C(/C=C/C(C)=C/C=C/C(C)=C/C(=O)Nc2ccc(O)cc2)C(C)(C)CCC1`, the Potency result in [1], in [5], in [6] and in assay [8] was “inactive” throughout. Besides, the Potency was 103 µM (active) in assay [2]; 14 µM (active) and 11.9 µM (active) in [9]; “inactive and 26.8 µM (active)” in assay [3]; 1 µM (active) and 425 nM (active) in assay [4]. In addition, the activity change, positive = activation in assay [7] (at 42.5 µM (top of the series)) was -57.7% (inactive); in [7] (at 92.4 µM (top of the series)) it was -54.4% (inactive).

On to `O=Cc1ccc(F)cc1`, for which the Potency result in [1], in assay [3], in assay [5], in assay [6] and in assay [8] was “inactive” in each case. In addition, in assay [10], the result was inactive.

With `O=C(Nc1ccc(Cl)cc1)Nc1ccc(Cl)c(C(F)(F)F)c1`, the Potency entry in assay [1] and in assay [5] was “inactive” in each case. Moreover, the Potency is 22 µM (active) in assay [2] and 3.76 µM (active) in assay [9]. Moreover, in assay [7] (setting [11]), the activity change, positive = activation is -40.9% [at 42.5 µM] (inactive).

Take `CC(=O)Oc1ccc(C2(c3ccc(OC(C)=O)cc3)C(=O)Nc3ccccc32)cc1`: the Potency entry in [1], in [2], in assay [9], in [3], in assay [4] and in [5] was “inactive” in each case. The Potency entry in [6] and in assay [8] was “inactive” each time. Also, the activity change, positive = activation in [7] (setting [11]) was -9.03% [at 42.5 µM] (inactive).

Values taken from PubChem BioAssay (Tox21).
